Consider 40 compounds from PubChem BioAssay (NCATS).

Each structure is given as a SMILES string. Records with an inconclusive call do not appear. A call without a number means that no potency is given here. The source made the active and inactive calls. Calls follow the shape of the dose curve; as a rule, active = well fitted inhibition curve with a large enough effect; inconclusive = small, poorly fitted or top-dose-only effect; inactive = flat fitted curve, though single readings scatter.

Calcium and integrin-binding protein 1 (Homo sapiens), sequence (Q99828 whole entry, looked up): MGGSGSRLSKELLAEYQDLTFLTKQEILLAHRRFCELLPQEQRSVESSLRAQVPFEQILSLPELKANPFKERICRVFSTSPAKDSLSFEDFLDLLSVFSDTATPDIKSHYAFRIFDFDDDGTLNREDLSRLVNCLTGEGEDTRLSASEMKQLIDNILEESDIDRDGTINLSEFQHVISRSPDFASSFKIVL

The assay addresses Calcium and integrin-binding protein 1 (Homo sapiens) (UniProt Q99828). The assay is described as follows: Primary qHTS for Identification of Calcium Integrin Binding Protein 1 (CIB1) Competitor (AID 1508620). Also: top concentration of the series differs between compounds. Conditions: CIB1-GST / FITC-alphaIIb peptide fluorescence polarization; series mostly up to 114 µM. A digest of the protocol: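 Fluorescence polarization competition: GST-tagged CIB1 (1 uM final) preincubated with compound 15 min at room temperature, then FITC-labelled alphaIIb peptide (100 nM final) added. After 15 min at room temperature, polarization read at Ex 480/Em 540.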
With `O=C(NCCc1nc2ccccc2n1CCCc1ccccc1)C1CCCCC1`, the Potency entry was “inactive”.

As for `NC(=O)C1CCN(c2ncc(-c3ccc4c(c3)OC(F)(F)O4)s2)CC1`, the Potency entry is “inactive”.

As for `O=C1CCCC2=C1C(c1[nH]ncc1Br)N=C(Nc1nc3ccccc3o1)N2` (stereo not given), the Potency entry is “inactive”.

Take `COc1ccc(OC)c(C2=Nn3c(nnc3-c3cc(OC)ccc3OC)SC2)c1`: the Potency entry is “inactive”.

Consider `NC(=O)C1CCN(c2nc(-c3ccc(Oc4ccccc4)cc3)cs2)CC1`, for which the Potency entry was “inactive”.

On to `O=[S+]([O-])(Nc1ccc(N2CCNCC2)cc1)c1ccc(NCc2ccc(Cl)cc2O)cc1`, for which the Potency result was “inactive”.

`Cc1ccc(NS(=O)(=O)c2cc3c(cc2F)NC(=O)CC3)cc1C`: the Potency entry was “inactive”.

On to `O=C(CCCc1ccccc1)NC(c1ccco1)c1cc(Cl)c2cccnc2c1O` (stereo not given), for which the Potency entry was “inactive”.

Regarding `O=C(Nc1ccc2c(c1)OCO2)Nc1nnc(-c2ccncc2)s1`, the Potency entry is “inactive”.

In the case of `NC(=O)C1CCN(c2nc(-c3cccc(C(F)(F)F)c3)cs2)CC1`, the Potency result is “inactive”.

Take `N#Cc1cccc(-c2ccc(CNc3nc(-c4ccccc4C(F)(F)F)nc4ccccc34)cc2)c1`: the Potency entry is “inactive”.

Regarding `COc1ccc2ccccc2c1CN(C)CC(=O)Nc1ccc(N2CCOCC2)cc1`, the Potency entry is “inactive”.

For the compound `FC(F)(F)c1ccccc1-c1nc(NCc2ccc(-c3ccc(Cl)c(Cl)c3)cc2)c2ccccc2n1`, the Potency result was “inactive”.

Consider `COc1cc(O)c(C(CC(=O)N2CCCC(COc3ccc(F)cc3)C2)c2ccc3c(c2)OCO3)c(OC)c1` (stereo not given), for which the Potency result was “inactive”.

`COc1ccc(Nc2nc(C#N)nc(NC3CCCC3)n2)cc1`: the Potency entry is “inactive”.

Take `O=C(CSc1nc2ccccc2[nH]1)N1CCOCC1`: the Potency entry was “inactive”.

As to `CNC(=O)C1=C(C)NC(Nc2nc3ccccc3o2)=NC1c1[nH]ncc1Cl` (stereo not given), the Potency entry was “inactive”.

Consider `Cc1cc2c(s1)c1cnn(Cc3ccc(F)c(C)c3)c(=O)c1n2C`, for which the Potency entry was “inactive”.

Turning to `CC(=O)c1cccc(NC(=O)Nc2nnc(-c3ccncc3)s2)c1`, the Potency result was “inactive”.

As to `COc1cc(OC)cc(-c2nnc3n2N=C(c2ccc(OC)cc2OC)CS3)c1`, the Potency entry is “inactive”.

As to `CCNc1cccc(S(=O)(=O)N2CCCN(S(=O)(=O)c3ccc4c(c3)OCCO4)CC2)c1`, the Potency entry was “inactive”.

As for `O=C1c2ccccc2C(=O)N1c1cccc(=O)[nH]1`, the Potency entry is “inactive”.

`COc1ccc(C(=O)N(Cc2cccs2)Cc2cccs2)c(O)c1`: the Potency entry was “inactive”.

For `CC(=O)NC(c1ccco1)c1cc(Cl)c2ccc(Cl)nc2c1O` (stereo not given), the Potency entry is “inactive”.

In the case of `CN(C)C(=O)C1CCN(c2nc(-c3ccc(Br)cc3)cs2)CC1`, the Potency result was “inactive”.

Consider `O=C1CCc2cc([S+](=O)([O-])Nc3ccc(N[S+](=O)([O-])c4ccc5c(c4)CCC(=O)N5)cc3)ccc2N1`, for which the Potency result was “inactive”.

For `O=C(Nc1cccc([S+](=O)([O-])Nc2ccccc2F)c1)c1ccccc1`, the Potency result is “inactive”.

For `COc1cccc(C(=O)Nc2ccc(-c3nc4ccccc4[nH]3)cc2)c1`, the Potency result is “inactive”.

Consider `Cc1cccc(-n2cnc3cc(C(=O)N4CCC(N5CCOCC5)CC4)ccc32)c1`, for which the Potency entry was “inactive”.

Take `O=C(Nc1ncc(Cc2ccc(C(F)(F)F)cc2)s1)c1ccc(-c2ccccc2[N+](=O)[O-])o1`: the Potency result was “inactive”.

On to `O=C(O)c1cccc2c1C(=O)N(c1ccccc1)C2`, for which the Potency result was “inactive”.

As to `Cc1ccc(NCc2ccc(O)c3ncccc23)c(F)c1`, the Potency result was “inactive”.

As to `CC(=O)c1ccc(N2CCN(S(=O)(=O)c3ccc4c(c3)CC(C)N4C(C)=O)CC2)cc1` (stereo not given), the Potency entry was “inactive”.

As to `COc1ccc(C(=O)N(Cc2ccccc2)Cc2ccc(OC)c(COc3ccc(NC(C)=O)cc3)c2)c(O)c1`, the Potency entry is “inactive”.

In the case of `CS(=O)(=O)c1ccc(C(=O)OCC(=O)N2CCOCC2)cc1[N+](=O)[O-]`, the Potency result was “inactive”.

On to `Cc1cc2c(s1)c1cnn(Cc3cc(F)c(F)c(F)c3)c(=O)c1n2C`, for which the Potency entry is “inactive”.

Take `O=S(=O)(Nc1cnc2ccccc2c1)c1ccc(NCc2ccc(Br)cc2O)cc1`: the Potency result was “inactive”.

Turning to `N#Cc1ccc(Nc2nn3c(=O)c4ccccc4nc3s2)cc1`, the Potency entry was “inactive”.

In the case of `Cc1cc(C)nc(NC(=S)N2CCN(c3cncnc3)CC2)c1`, the Potency entry is “inactive”.

Turning to `Oc1ccc(CNc2ccccc2Cl)c2cccnc12`, the Potency result was “inactive”.
